Screens (PubChem)
GCN5L2 inh: GCN5L2 (KAT2A) acetyltransferase inhibition | Q92830 | GCN5L2 HAT assay, ThioGlo1 CoA-SH fluorescence | Potency, µM (top dose mostly 58.9 µM), for the others: top-dose activity change, negative = inhibition, actives largely listed as inhibitors | 0.21% of 390,000 active | AID 504327
Target sequence (Q92830 whole entry, looked up): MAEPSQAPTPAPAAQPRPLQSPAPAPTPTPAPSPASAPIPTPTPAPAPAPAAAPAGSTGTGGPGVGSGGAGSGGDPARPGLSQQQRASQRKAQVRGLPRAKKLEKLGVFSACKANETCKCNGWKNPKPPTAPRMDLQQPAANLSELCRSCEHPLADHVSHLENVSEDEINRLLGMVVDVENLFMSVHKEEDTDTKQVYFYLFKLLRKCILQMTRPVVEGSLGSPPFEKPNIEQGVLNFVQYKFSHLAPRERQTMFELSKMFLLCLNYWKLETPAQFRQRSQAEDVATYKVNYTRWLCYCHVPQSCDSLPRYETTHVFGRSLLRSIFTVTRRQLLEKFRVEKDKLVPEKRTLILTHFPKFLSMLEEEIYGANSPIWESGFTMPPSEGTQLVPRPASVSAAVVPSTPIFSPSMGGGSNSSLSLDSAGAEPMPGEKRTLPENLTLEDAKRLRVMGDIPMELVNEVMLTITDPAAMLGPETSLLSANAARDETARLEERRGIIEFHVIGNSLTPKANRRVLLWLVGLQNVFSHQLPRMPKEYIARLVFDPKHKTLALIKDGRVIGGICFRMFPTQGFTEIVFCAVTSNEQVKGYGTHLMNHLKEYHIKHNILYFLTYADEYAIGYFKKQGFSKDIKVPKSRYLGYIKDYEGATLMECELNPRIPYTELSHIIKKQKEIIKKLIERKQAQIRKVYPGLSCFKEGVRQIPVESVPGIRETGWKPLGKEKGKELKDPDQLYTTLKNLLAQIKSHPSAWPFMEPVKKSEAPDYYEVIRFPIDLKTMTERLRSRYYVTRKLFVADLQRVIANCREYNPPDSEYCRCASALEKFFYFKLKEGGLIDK
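Fluorescence readout, Ex340nm/Em540nm: ThioGlo1 (50uM final) reacts with free CoA thiol released as 20nM GCN5L2 acetylates H3(1-25) peptide (75uM) using acetyl-CoA (70uM). Compound and enzyme sat 15 min beforehand; 20 min room-temperature reaction.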
Sfp PPTase inh: blocks B. subtilis Sfp PPTase activity; Potency, µM, inactives show largest response in the series, negative = inhibition, hits mostly inhibitors; AID 1490; Biochemical Sfp PPTase activity, qHTS; 3.5% of 310,000 active;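 also: the enzyme is Sfp with the accession as filed and its product quenches rhodamine fluorescence; 0% = enzyme reaction without inhibitor and -100% = no enzyme wells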
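Fluorescence-quenching assay with 15 nM Sfp, 5 uM rhodamine-CoA and 12.5 uM BHQ-2-labelled ybbR peptide in pH 7.6 Hepes/MgCl2 buffer. Enzyme was pre-incubated with compound for 15 min at room temperature. Rate was taken from the 30-min fluorescence change (525/598 nm).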
rTrxR1 inhibitor: blocks rat thioredoxin reductase 1 | O89049 | recombinant rTrxR1, NADPH fluorescence consumption, selenite substrate | Potency, µM (top dose mostly 114 µM), inactives show top-dose activity change, negative = inhibition, actives largely listed as inhibitors | 1% of 390,000 active | AID 588453; also: nearly all actives have a fitted effect of over 65% in size
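Rat TrxR1 (90 nM in the dispensed reagent) was pre-reduced with 400 uM NADPH for 5 min at room temperature, then incubated with compound for 15 min. After 400 uM selenite was added, NADPH fluorescence (Ex 340/Em 450 nm) was followed for 8 min.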
TrxR1 substrate: rat thioredoxin reductase 1 substrate activity; purified TrxR1 substrate turnover, NADPH consumption readout; Potency, µM (top dose mostly 114 µM), without a hit: top-dose activity change, negative = substrate turnover; 0.01% of 390,000 active; O89049; also: nearly all actives have a fitted effect of over 50% in size
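Rat TrxR1, dispensed at 90 nM, was prereduced with 400 uM NADPH (final) for 5 min at ~22 deg C, then incubated with compound 15 min before 400 uM selenite. A first-read NADPH fluorescence drop versus no-compound background flagged substrates.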
VDR inhibitor: blocks the human vitamin D receptor. P11473. VDR-SRC2-3 peptide fluorescence polarization, 2 h. Potency, µM, for the others: max response, negative = inhibition, actives largely listed as inhibitors. 0.93% of 400,000 active
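Fluorescence polarization assay of small-molecule disruption of VDR binding to coregulator peptide SRC2-3. Compounds and controls pin-transferred, then read after 2 h incubation at ambient room temperature.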
GLS inhibitor: blocks human kidney-isoform glutaminase activity; O94925; GLS enzymatic activity, qHTS titration; Potency, µM (titrated, usually from 45.5 µM), for the others: at the top dose activity change, negative = inhibition, hits mostly inhibitors; 0.21% of 410,000 active; AID 624170
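hKGA; 45 mM KH2PO4 pH 8.2 + 0.02% Tween-20; cpd via pin tool; 1 mM Gln soln; GluOx/HRP/Amplex Red; RT 30 min; fluor. t0 & final.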
The depositor's hits bear a star; i = inactive; ? = inconclusive; · = no result given; ! = not active in a repeat; [ ] = remark or other dose. Sampled rows, rich in hits. Any-hit rate of the full collection: about 3.8%. Calls follow the shape of the dose curve; as a rule, active = well fitted curve in the direction sought with a large enough effect; inconclusive = small, poorly fitted or top-dose-only effect, or another doubt; inactive = no such curve, though single readings can be large; an effect the other way counts as inactive or inconclusive. Unless noted, % is scaled to controls: 0 for no effect and ±100 for the full control effect; potency is read from the fitted curve at half-maximal effect.

SMILES	GCN5L2 inh	Sfp PPTase inh	rTrxR1 inhibitor	TrxR1 substrate	VDR inhibitor	GLS inhibitor
Cc1ccnc(NC(c2ccccc2F)c2ccc3cccnc3c2O)c1 (stereo not drawn)	-18%	·	?	-2%	?	9%
O=C(O)Cn1cc(/C=C/[N+](=O)[O-])c2ccccc21	1%	-13%	-40%	-4%[57.1 µM]	?	-6%
O=C(NC(=S)NN1CCOCC1)c1cc(Br)ccc1Cl	-7%	·	10%	-2%	-9%	20%
CCCCn1c(N)c(Br)c(=O)[nH]c1=O	-9%	16%	28%	5%	-13%	13%
CC(C)(C)NC(=S)NCc1ccco1	1%	3.5µM*	-19%	-8%	8%	7%
CC(=O)Nc1ccc(C(=O)Nc2nc(-c3ccccn3)cs2)cc1	-14%	16µM*	50µM*	-4%	-24%	0%
FC(F)(F)c1nnc2n1N=C(c1ccccc1)CS2	5%	14%	-8%	-6%	-21%	-4%
O=C(Nc1ccc(C(=O)N2CCCCC2)cc1)c1ccc(Br)cc1	0%	-3%	6%	0%	-2%	11%
CCOC(=O)c1sc(=S)n(-c2ccccc2Cl)c1C	-16%	-7%	-8%	-4%	-6%	-1%
NC(N)=NS(=O)(=O)c1ccc(NC(=S)NC(=O)c2sc3ccccc3c2Cl)cc1	-3%	56µM*	-19%	-11%	-13%	7%
CCCCn1c(NS(=O)(=O)c2ccccc2)c(S(=O)(=O)c2ccc(C)cc2)c2nc3ccccc3nc21	?	-3%	62%	448%	50µM*	-4%
CCc1ccc(OCC(=O)N/N=C(\C)c2ccc(-n3ccnc3)cc2)cc1	-1%	1%	8%[11.4 µM]	-3%[11.4 µM]	-10%	-11%
O=C(COC(=O)C1CC(=O)N(Cc2ccco2)C1)c1ccc(OC(=O)c2ccco2)cc1 (stereo not drawn)	?	13µM*	?	-4%	?	?
C/C=C1\COC(C(=O)NCCOCCO)(C(F)(F)F)C=C1C=C1CCCCC1 (stereo not drawn)	·	-4%	1.6µM*	5%	?	·
Cc1cc(=O)oc2cc(OC(=O)CCN3C(=O)c4ccccc4C3=O)ccc12	-11%	2%	40µM*	263%	-17%	6%
COC(=O)c1ccc([C@H]2Nc3ccc(S(=O)(=O)Nc4ccc(F)cc4)cc3[C@H]3C=CC[C@H]32)cc1	-6%	·	71µM*	-3%	-5%	1%
COc1cc(OC)cc(C(=O)NC(=S)Nc2nnn(C)n2)c1	-4%	35µM*	?	8%	-12%	1%
O=c1c2cc([N+](=O)[O-])ccc2sn1-c1ccccc1	·	·	·	·	·	10µM*
CCc1ccc(CN2CCC(CO)(CC3CCCCO3)CC2)o1 (stereo not drawn)	18µM*	20%	-1%	1%	-5%	-11%
COC(=O)[C@@]1(C)[C@H]2C(=O)N(Cc3ccccc3)C(=O)[C@H]2[C@H]2CN=C(SC)N21	-1%	·	21%	4%	-14%	4%
COc1ccc(/C=C(\NC(=O)c2ccccc2)C(=O)N/N=C/c2cccnc2)cc1	0%	2%	3%	-12%	3%	0%
O=C1/C(=C\c2ccc(O)cc2)SC(=S)N1Cc1ccccc1	-17%	-10%	6%	-7%	23%	13%
C=Cc1c(C)/c2[n-]/c1=C\c1[n-]c(c(CC)c1C)/C=c1\[n-]c3c(c1C)C(=O)C(C(=O)[O-])C=3c1[n-]c(c(C)c1CCC(=O)[O-])\C=2.[Cu].[Na+].[Na+] (stereo not drawn)	2.5µM*	45µM*	·	·	32µM*	-128%
C(=C\c1ccccc1)/CN1CCN(C(c2ccnc3ccccc23)c2nnnn2C2CCCC2)CC1 (stereo not drawn)	·	·	·	·	·	1%
O=C(NC1CCCC1)C(c1ccncc1)N(Cc1ccccc1)C(=O)c1ccc(-c2ccccc2)[nH]1 (stereo not drawn)	-6%	18µM*	?	-3%	10%	-8%
SMILES	GCN5L2 inh	Sfp PPTase inh	rTrxR1 inhibitor	TrxR1 substrate	VDR inhibitor	GLS inhibitor
NS(=O)(=O)c1ccc(NC(=S)N2CCC(O)CC2)cc1	-1%	45µM*	13%[57.1 µM]	-17%[57.1 µM]	-20%	18%
Cc1nc2nc(CCNS(=O)(=O)c3ccc(Cl)cc3)cn2nc1C	-17%	16%	-8%	200%	89µM*	2%
Cc1cccc(S(=O)(=O)NC(=O)C2(C)CCN2C(=O)Cc2ccsc2)c1 (stereo not drawn)	·	·	·	·	·	-2%
COc1ccc(NC(=O)COC(=O)c2ccc3c(c2)OCCO3)cc1OC	-4%	·	24%	2%	-5%	-3%
O=C(C=C1SCCS1)/C=C/c1ccco1	?	45µM*	40µM*	-9%	-15%	-21%
O=S(=O)(Nc1cccc(-c2ccc(N3CCCCCC3)nn2)c1)c1ccccc1F	-12%	-5%	7%	0%	-9%	4%
NS(=O)(=O)c1ccc(NC(=O)/C=C/c2ccco2)cc1	-4%	20µM*	18µM*	-14%	-11%	-3%
Cc1ccc(C2=NC(=O)/C(=C/c3cc(O)c(O)c(Br)c3)S2)cc1	?	45µM*	-1%[57.1 µM]	0%[57.1 µM]	?	7%
Nc1c2c(nc3ccc(Br)cc13)N(c1ccccc1)CC2	-4%	18µM*	14%	19%	-10%	9%
CC1(C)CCCN(C(=O)c2coc(=O)c(Br)c2)C1	-25%	-4%	?	140%	-9%	10µM*
COc1ccc(O)c(C2=Nc3ccccc3N=C(c3ccccc3)C2)c1	-5%	15%	17%	8%	-8%	0%
Cc1ccc(Nc2nc(CSc3nnc(-c4ccncc4)n3C)cs2)cc1	-2%	40µM*	-2%	0%	-19%	6%
c1ccc(-c2onc(-c3ccco3)c2-c2ccc3[nH]ccc3c2)cc1	-9%	-11%	28µM*!	12%[57.1 µM]	10%	-3%
CCOC(=O)c1ccc(NC(=O)CSc2nnc(CCc3ccc(C)o3)n2-c2ccccc2)cc1	-3%	16µM*	?	1%	-7%	-1%
O=C(COC(=O)c1ccccn1)Nc1ccccc1Cl	-2%	?	7%[57.1 µM]	-9%	-5%	1%
O=c1/c(=C/c2ccccn2)sc2nc3ccccc3n12	-4%	-4%	2%	-7%	-12%	0%
COc1cc2c(cc1NC(=O)c1ccccc1-c1ccccc1C(=O)O)-c1ccccc1C2	·	·	·	·	·	10%
COc1ccc(CN(CCN(C)C)c2ncccn2)cc1	?	14%	·	·	4%	27%
CC[C@H](C)C(=O)O[C@@H]1C[C@H](C)C=C2C=C[C@H](C)[C@@H](CC[C@H]3C[C@@H](O)CC(=O)O3)[C@H]21	?	12%	·	·	-1%	·
COc1ccc(S(=O)(=O)N2N=C(c3ccc(NS(C)(=O)=O)cc3)CC2c2ccco2)cc1 (stereo not drawn)	-10%	56µM*	?	-5%	5%	-5%
Cc1ccc(S(=O)(=O)NCC(c2ccco2)S(=O)(=O)c2ccccc2)cc1 (stereo not drawn)	-5%	·	-24%[57.1 µM]	-7%[57.1 µM]	25%	2%
CCCNC(=O)c1ccc2snnc2c1	-1%	7%	24%[57.1 µM]	6%[57.1 µM]	3%	-1%
CCOc1ccccc1N1CCN(Cc2cc3c(cc2[N+](=O)[O-])OCO3)CC1	-7%	-19%	1%	-9%	0%	3%
CC(=O)Nc1ccccc1Sc1ccccc1	2%	4%	-7%[57.1 µM]	5%[57.1 µM]	-2%	-4%
CCN(CC)C(=O)CSc1nc2c(sc(=S)n2-c2ccccc2)c(=O)n1Cc1ccco1	-3%	40µM*	?	3%	40µM*	14%
